Experimental data as given in PubChem BioAssay (NCATS).
Values without a mark were called inactive. Records with an inconclusive call do not appear. The source made the active and inactive calls. Unless noted, calls follow the shape of the dose curve; as a rule, active = well fitted curve in the direction sought with a large enough effect; inconclusive = small, poorly fitted or top-dose-only effect, or another doubt; inactive = no such curve, though single readings can be large; an effect the other way counts as inactive or inconclusive.

How the values were obtained:
[1] = target: Lysosomal acid glucosylceramidase (Homo sapiens) (UniProt P04062); test: Glucocerebrosidase-p2 (AID 348; in the data active = potency below about 10 µM; also: potency is read from the fitted curve at half-maximal effect); conditions: purified GBA, blue fluorogenic substrate, 40 min
Outline: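 Compounds titrated from 0.6 nM upwards against 0.2 nM enzyme in pH 5.9 citric acid/KH2PO4, taurocholate, tween-20; blue fluorogenic substrate 80 uM, 40 min room temperature, stopped and read Ex 365/Em 440 for AC50.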

[2] = target: Cytochrome P450 1A2 (Homo sapiens) (UniProt P05177); test: p450-cyp1a2 (AID 410; calls by dose curve; also: potency is read from the fitted curve at half-maximal effect); conditions: recombinant CYP1A2, luciferin-ME demethylation, luminescence; series mostly up to 57 µM
Outline: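 Inhibition was calculated relative to 57 uM furafylline (full inhibition). The reaction used human CYP1A2 at 20nM with Luciferin-ME at its Km, 100uM, driven by an NADPH-regenerating system for 60 min at room temperature.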

[3] = Stat Signaling Pathway (AID 446; active = well fitted curve in either direction with a large enough effect, not every such curve was filed as active;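 also: ME-180 cervical cancer cells given 40 pM IL-6 alongside compound; SIE-controlled beta-lactamase reporter measured as 460/530 nm FRET emission ratio; % is scaled to controls: 0 for no effect and ±100 for the full control effect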); conditions: ME-180 SIE beta-lactamase reporter, IL-6 stimulated, 5 h; series mostly up to 7.69 µM
Outline: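 IL-6/STAT signaling read in ME-180 cells via an SIE beta-lactamase reporter. Stimulus was 40 pM IL-6 (its AC50) for 5 hrs, so both activation and inhibition register.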

[4] = target: Glucocorticoid receptor (Homo sapiens) (UniProt P04150); test: GR-GFP Redistribution (AID 450;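 active = compounds whose dose series gives a full or clear partial fitted curve of increased nuclear translocation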; also: potency is read from the fitted curve at half-maximal effect); conditions: U2OS GR-GFP nuclear translocation, laser cytometry, 2 h
[5] = target: Mitogen-activated protein kinase 10 (Mus musculus) (UniProt Q61831); test: JNK3 AlphaScreen Assay (AID 530; active = well fitted curve in either direction with a large enough effect, not every such curve was filed as active;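 also: kinase came from lysate of stimulated human HepG2 cells; signal reports phosphorylation of biotinylated GST-cJun 1-79 at Ser73 with 10 µM ATP; % is scaled to controls: 0 for no effect and ±100 for the full control effect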); conditions: JNK3 lysate, c-Jun phosphorylation; series mostly up to 57.1 µM
Outline: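 qHTS format: compounds tested as titrations against IL-1beta/TNF-alpha-activated HepG2 lysate JNK3 with biotin-GST-cJun substrate and 10 uM ATP at room temperature. Loss of anti-phospho-cJun AlphaScreen signal indicates inhibition.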

[6] = target: 3',5'-cyclic-AMP phosphodiesterase 4B (Homo sapiens) (UniProt Q07343); test: qHTS Assay for Inhibitors of PDE-IV (AID 607; active = well fitted activation curve with a large enough effect in the main read-out, with a control signal flat, not every such curve was filed as active; also: % of control where 0% means no effect); conditions: HEK293 ACTOne CNG channel cells, membrane potential fluorescence; series mostly up to 22.9 µM
Outline: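 Live HEK293 cells with a modified cyclic nucleotide-gated (CNG) channel report intracellular cAMP via membrane-potential dye fluorescence (ex 535/em 590 nm). Endogenous PDE-IV was targeted. Compounds were tested at up to 22.9 uM final; RO 20-1724 100 uM served as control.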

[7] = target: Cytochrome P450 3A4 (Homo sapiens) (UniProt P08684); test: qHTS Assay for Inhibitors and Substrates of Cytochrome P450 3A4 (AID 884); conditions: recombinant CYP3A4, Luciferin-PPXE luminescence; series mostly up to 57.1 µM; also: nearly all actives have a fitted effect of over 50% in size; also: potency is read from the fitted curve at half-maximal effect
Outline: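 20 nM human CYP3A4 with 25 uM Luciferin-PPXE (at KM) in 200 mM KPO4, preincubated 10 min with compound; NADPH regeneration started a 60 min RT reaction. Luciferin detected by luminescence, normalized to 57 uM ketoconazole as full inhibition.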

[8] = target: Cytochrome P450 3A4 (Homo sapiens) (UniProt P08684); test: qHTS Assay for Activators of Cytochrome P450 3A4 (AID 885); conditions: recombinant CYP3A4, Luciferin-PPXE luminescence, 60 min; series mostly up to 57.1 µM; also: nearly all actives have a fitted effect of over 65% in size
Outline: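 Quantitative HTS format: compounds preincubated with 20nM human CYP3A4 and Luciferin-PPXE substrate at KM, reaction started by NADPH regeneration, stopped after 60 min, luciferase luminescence read 20 min later.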

[9] = target: Dual specificity protein kinase CLK4 (Homo sapiens) (UniProt Q9HAZ1); test: qHTS Assay for Inhibitors of CDC-like Kinase 4 (Kinase-Glo Assay) (AID 1770); conditions: recombinant Clk4, Kinase-Glo ATP depletion luminescence; series mostly up to 66.7 µM; also: nearly all actives have a fitted effect of over 65% in size; also: potency is read from the fitted curve at half-maximal effect
Outline: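 Clk4 25 nM, RS peptide 100 uM, ATP 1 uM, pH 7.5 Tris, 10 mM MgCl2, 2.5 mM DTT; 4.5 h RT; ATP depletion read by Kinase-Glo luminescence.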

[10] = target: Dual specificity protein kinase CLK4 (Homo sapiens) (UniProt Q9HAZ1); test: qHTS Assay for Inhibitors of CDC-like Kinase 4 (ADP-Glo Assay) (AID 1771); conditions: recombinant CLK4, ADP-Glo luminescence; series mostly up to 80 µM; also: nearly all actives have a fitted effect of over 70% in size; also: potency is read from the fitted curve at half-maximal effect
Outline: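 Kinase reaction: Clk4 at 25 nM, RS repeat peptide substrate at 100 uM, ATP at 1 uM, 1 hr, room temperature. Product ADP detected as luciferase signal via ADP-Glo.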

[11] = target: Ubiquitin carboxyl-terminal hydrolase 1 (Homo sapiens) (UniProt O94782); test: Inhibitors of USP1/UAF1: Pilot qHTS (AID 504865); conditions: purified USP1/UAF1, Ub-rhodamine cleavage fluorescence; series mostly up to 54.9 µM; also: nearly all actives have a fitted effect of over 35% in size; also: potency is read from the fitted curve at half-maximal effect
Outline: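 Enzyme-free wells gave the negative control, while test wells held 1nM USP1/UAF1 preincubated with compound for 15 min at room temperature. Ub-Rho at 150nM final started the reaction, and fluorescence at 480/540 nm was recorded kinetically.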

[12] = AP1 Signaling Pathway (AID 357; active = well fitted curve in either direction with a large enough effect, not every such curve was filed as active;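 also: ME-180 reporter cells stimulated with EGF at its EC50 level; % is scaled to controls: 0 for no effect and ±100 for the full control effect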); conditions: ME-180 AP-1-bla reporter, EGF-induced, beta-lactamase ratio, 5 h; at 7.69 µM (top of the series) unless noted
Outline: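 In this screen, ME-180 cells in Opti-MEM with 0.5% dialyzed FBS received EC50 EGF and compound titrations for 5 h. AP-1 reporter beta-lactamase was detected via CCF4 ratio, giving AC50 for positive and negative modulators.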

[13] = NFAT Signaling Pathway (AID 444; active = well fitted curve in either direction with a large enough effect, not every such curve was filed as active;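 also: carbachol stimulus at about its EC50 of 1 µM final; % is scaled to controls: 0 for no effect and ±100 for the full control effect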); conditions: Jurkat NFAT-bla M1, carbachol, beta-lactamase ratio, 5 h; at 7.69 µM (top of the series) unless noted
Outline: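 Jurkat cells with NFAT-driven β-lactamase reporter and co-expressed M1 receptor, stimulated with carbachol (final 1 uM, ~EC50), compound titration, 5 h at 37 °C. CCF4 loaded 1 h at RT; 460/530 nm ratio gave %activity and AC50.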

[14] = target: Glucocorticoid receptor (Homo sapiens) (UniProt P04150); test: GR-EFC Redistribution (AID 451; calls by dose curve; also: potency is read from the fitted curve at half-maximal effect); conditions: CHO-K1 GR-EFC translocation, beta-gal luminescence, 2 h
Outline: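 CHO-K1 cells expressing nuclear EA and GR-ED fragments of b-gal; compounds titrated up to 46 uM final, 2 h at 37 C. GR nuclear translocation read as complemented b-gal luminescence after 1 h RT detection.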

[15] = target: Cytochrome P450 2C19 (Homo sapiens) (UniProt P33261); test: qHTS Assay for Inhibitors and Substrates of Cytochrome P450 2C19 (AID 899); conditions: recombinant CYP2C19, luciferin-H EGE luminescence; series mostly up to 57.1 µM; also: potency is read from the fitted curve at half-maximal effect; nearly all actives have a fitted effect of over 60% in size
Outline: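 Luminescent read-out of luciferin formed from Luciferin-H EGE (10uM, equal to KM). Enzyme 5nM in 50mM KPO4; compound added, 10 min at 37C, then NADPH regenerating system for 60 min at 37C. Full inhibition defined by 57uM ketoconazole.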

[16] = target: Cytochrome P450 2D6 (Homo sapiens) (UniProt P10635); test: qHTS Assay for Inhibitors and Substrates of Cytochrome P450 2D6 (AID 891); conditions: recombinant CYP2D6, luciferin-ME EGE luminescence; series mostly up to 57.1 µM; also: potency is read from the fitted curve at half-maximal effect; nearly all actives have a fitted effect of over 60% in size
Outline: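 Human CYP2D6 (5 nM) with 30 uM Luciferin-ME EGE (at Km) in 100 mM KPO4, compound preincubated 10 min, then NADPH regeneration system for 60 min at room temperature. Luciferin read by luminescence; normalized to 1.43 uM quinidine.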

[17] = target: Dual specificity protein kinase CLK4 (Homo sapiens) (UniProt Q9HAZ1); test: qHTS Assay for Inhibitors of CDC-like Kinase 4 (ADP-FP Assay) (AID 1795); conditions: Transcreener ADP fluorescence polarization; series mostly up to 50 µM; also: nearly all actives have a fitted effect of over 60% in size; also: potency is read from the fitted curve at half-maximal effect
Outline: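 Kinase activity was followed as ADP output, converted from fluorescence polarization with a calibration curve. Reactions ran one hour at low ATP (1 uM) with RS peptide substrate.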

[18] = qHTS Assay for Identification of Small Molecule Agonists for Hypoxia Response Element Signaling Pathway (AID 914; active = well fitted activation curve with a large enough effect in the signal ratio, with a control signal flat, not every such curve was filed as active; the % refers to the signal ratio; also: potency is read from the fitted curve at half-maximal effect); conditions: ME-180 (cervical carcinoma) HRE-bla reporter, beta-lactamase ratio, CoCl2, 17 h; activation: stronger effect = higher value
Outline: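 In Opti-MEM containing 0.5% dialyzed FBS and 10 mM HEPES, ME-180 HRE-bla cells received a compound titration and EC50 CoCl2. They were incubated 17 hours, then CCF4-loaded 2.5 hours at room temperature before ratio reading.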

[19] = target: Cytochrome P450 2C9 (Homo sapiens) (UniProt P11712); test: qHTS Assay for Inhibitors and Substrates of Cytochrome P450 2C9 (AID 883); conditions: recombinant CYP2C9, luciferin-H luminescence, 60 min; series mostly up to 57.1 µM; also: potency is read from the fitted curve at half-maximal effect; nearly all actives have a fitted effect of over 60% in size
Outline: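 10nM CYP2C9 + 100uM Luciferin-H (=KM), 25mM KPO4; cpd 10 min 37C; NADPH regen, 60 min 37C; stop/detect with P450 Glo-Buffer 20 min; luminescence. Norm. to 57uM sulphaphenazole as full inhibition.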

Chain of Dual specificity protein kinase CLK4 (Homo sapiens) (Q9HAZ1 whole entry, looked up): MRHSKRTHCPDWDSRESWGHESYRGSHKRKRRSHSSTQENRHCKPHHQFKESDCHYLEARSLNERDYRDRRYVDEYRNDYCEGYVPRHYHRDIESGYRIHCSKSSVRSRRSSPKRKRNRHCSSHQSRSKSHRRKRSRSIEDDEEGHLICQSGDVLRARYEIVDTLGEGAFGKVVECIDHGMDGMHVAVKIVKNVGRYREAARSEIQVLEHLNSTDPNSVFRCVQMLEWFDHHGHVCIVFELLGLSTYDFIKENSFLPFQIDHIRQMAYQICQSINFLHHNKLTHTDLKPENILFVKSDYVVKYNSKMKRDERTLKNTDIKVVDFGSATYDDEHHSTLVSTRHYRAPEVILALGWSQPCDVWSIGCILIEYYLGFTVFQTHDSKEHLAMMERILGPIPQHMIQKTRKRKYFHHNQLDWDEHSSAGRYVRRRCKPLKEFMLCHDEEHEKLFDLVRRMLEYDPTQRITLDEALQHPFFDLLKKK
Chain of Cytochrome P450 1A2 (Homo sapiens) (P05177 whole entry, looked up): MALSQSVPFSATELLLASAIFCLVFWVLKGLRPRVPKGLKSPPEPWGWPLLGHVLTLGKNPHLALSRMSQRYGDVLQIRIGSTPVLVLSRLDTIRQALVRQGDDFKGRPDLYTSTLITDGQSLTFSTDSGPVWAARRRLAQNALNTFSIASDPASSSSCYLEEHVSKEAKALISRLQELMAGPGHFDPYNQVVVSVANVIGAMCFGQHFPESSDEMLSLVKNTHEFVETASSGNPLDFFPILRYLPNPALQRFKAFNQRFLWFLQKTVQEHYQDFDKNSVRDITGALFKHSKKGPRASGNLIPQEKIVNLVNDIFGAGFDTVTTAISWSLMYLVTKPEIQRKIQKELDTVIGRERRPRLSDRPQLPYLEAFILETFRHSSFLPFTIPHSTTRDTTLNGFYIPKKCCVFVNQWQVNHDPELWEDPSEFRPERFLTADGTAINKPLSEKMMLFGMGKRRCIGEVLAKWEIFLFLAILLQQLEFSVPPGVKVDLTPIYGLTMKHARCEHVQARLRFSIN
Chain of Glucocorticoid receptor (Homo sapiens) (P04150 whole entry, looked up, the tested form may be a part): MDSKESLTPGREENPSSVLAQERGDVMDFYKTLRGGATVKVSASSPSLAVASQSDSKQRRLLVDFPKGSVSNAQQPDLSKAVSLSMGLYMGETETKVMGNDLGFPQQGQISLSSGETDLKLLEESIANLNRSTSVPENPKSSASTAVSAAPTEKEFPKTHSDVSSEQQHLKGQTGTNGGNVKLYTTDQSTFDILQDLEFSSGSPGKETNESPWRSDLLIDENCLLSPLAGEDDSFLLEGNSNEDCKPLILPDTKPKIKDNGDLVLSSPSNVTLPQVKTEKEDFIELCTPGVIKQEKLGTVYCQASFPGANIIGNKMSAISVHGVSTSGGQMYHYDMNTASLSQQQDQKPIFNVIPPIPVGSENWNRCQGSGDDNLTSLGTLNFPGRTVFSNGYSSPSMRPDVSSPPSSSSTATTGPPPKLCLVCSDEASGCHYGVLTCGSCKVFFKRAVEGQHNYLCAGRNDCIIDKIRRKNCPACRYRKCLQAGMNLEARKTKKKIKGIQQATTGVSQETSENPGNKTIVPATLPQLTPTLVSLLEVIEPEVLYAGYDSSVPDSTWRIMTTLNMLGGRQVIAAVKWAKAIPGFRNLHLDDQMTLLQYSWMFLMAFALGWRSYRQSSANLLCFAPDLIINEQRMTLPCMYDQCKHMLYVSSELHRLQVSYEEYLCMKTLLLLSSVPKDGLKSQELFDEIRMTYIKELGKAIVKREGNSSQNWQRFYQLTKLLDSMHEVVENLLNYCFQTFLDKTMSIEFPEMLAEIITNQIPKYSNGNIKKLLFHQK
Chain of Cytochrome P450 3A4 (Homo sapiens) (P08684 whole entry, looked up): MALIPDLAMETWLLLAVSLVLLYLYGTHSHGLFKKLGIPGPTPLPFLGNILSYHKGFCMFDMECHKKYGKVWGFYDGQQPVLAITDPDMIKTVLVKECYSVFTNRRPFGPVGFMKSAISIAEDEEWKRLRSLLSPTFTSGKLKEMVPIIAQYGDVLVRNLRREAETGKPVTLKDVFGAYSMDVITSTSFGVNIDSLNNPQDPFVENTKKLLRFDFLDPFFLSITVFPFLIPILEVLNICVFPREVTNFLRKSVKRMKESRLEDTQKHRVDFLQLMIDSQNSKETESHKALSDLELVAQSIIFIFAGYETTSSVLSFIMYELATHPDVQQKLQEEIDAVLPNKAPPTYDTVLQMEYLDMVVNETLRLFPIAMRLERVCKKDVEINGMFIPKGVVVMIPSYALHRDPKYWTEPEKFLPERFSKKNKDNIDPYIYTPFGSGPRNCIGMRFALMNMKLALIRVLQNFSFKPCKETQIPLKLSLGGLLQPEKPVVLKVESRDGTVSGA
Chain of Lysosomal acid glucosylceramidase (Homo sapiens) (P04062 whole entry, looked up): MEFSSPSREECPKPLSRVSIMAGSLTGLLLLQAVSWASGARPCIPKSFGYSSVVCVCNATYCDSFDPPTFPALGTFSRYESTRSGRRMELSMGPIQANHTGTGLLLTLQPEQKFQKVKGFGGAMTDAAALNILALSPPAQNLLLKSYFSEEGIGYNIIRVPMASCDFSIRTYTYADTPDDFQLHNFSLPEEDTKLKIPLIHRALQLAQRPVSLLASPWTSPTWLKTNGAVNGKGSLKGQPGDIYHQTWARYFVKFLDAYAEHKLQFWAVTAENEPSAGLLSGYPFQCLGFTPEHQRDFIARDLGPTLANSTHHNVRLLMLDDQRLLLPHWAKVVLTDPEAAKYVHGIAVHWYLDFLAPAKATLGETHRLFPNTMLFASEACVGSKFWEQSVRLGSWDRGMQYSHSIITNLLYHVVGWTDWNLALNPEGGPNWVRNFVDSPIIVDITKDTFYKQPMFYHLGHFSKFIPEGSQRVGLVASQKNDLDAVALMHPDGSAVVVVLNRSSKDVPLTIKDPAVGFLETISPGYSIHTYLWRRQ
Chain of Ubiquitin carboxyl-terminal hydrolase 1 (Homo sapiens) (O94782 whole entry, looked up): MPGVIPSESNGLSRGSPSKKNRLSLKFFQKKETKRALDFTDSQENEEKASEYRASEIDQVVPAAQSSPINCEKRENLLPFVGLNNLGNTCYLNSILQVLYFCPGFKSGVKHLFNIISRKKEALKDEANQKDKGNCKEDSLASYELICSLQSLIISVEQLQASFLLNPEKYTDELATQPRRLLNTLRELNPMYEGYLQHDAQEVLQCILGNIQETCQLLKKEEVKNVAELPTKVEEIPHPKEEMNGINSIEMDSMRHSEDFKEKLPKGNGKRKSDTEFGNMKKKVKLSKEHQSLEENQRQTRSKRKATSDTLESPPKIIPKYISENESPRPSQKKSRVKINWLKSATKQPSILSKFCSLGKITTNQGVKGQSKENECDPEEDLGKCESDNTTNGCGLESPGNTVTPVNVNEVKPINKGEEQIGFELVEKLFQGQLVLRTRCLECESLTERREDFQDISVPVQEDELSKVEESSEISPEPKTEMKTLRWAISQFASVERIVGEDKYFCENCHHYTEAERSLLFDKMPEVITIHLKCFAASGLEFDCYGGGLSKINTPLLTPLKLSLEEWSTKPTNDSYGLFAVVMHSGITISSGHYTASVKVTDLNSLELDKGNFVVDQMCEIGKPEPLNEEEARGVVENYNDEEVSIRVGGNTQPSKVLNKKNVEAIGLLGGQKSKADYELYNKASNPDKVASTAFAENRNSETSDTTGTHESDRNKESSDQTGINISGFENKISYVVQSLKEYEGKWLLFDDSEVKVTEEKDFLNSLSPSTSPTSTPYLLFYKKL
Chain of Cytochrome P450 2C19 (Homo sapiens) (P33261 whole entry, looked up): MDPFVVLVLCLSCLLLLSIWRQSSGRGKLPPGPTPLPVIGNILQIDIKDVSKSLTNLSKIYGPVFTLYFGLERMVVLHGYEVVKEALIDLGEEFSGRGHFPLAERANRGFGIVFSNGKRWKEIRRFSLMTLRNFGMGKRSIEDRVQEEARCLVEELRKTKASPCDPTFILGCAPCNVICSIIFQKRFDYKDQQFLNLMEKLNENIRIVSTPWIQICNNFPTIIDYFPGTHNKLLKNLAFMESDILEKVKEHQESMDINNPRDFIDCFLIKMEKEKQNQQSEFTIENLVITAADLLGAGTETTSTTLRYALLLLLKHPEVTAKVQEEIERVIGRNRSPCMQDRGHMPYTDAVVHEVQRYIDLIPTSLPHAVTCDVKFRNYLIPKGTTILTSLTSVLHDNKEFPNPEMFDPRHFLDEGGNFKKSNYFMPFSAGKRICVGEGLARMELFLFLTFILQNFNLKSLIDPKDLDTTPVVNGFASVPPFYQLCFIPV
Chain of 3',5'-cyclic-AMP phosphodiesterase 4B (Homo sapiens) (Q07343 whole entry, looked up): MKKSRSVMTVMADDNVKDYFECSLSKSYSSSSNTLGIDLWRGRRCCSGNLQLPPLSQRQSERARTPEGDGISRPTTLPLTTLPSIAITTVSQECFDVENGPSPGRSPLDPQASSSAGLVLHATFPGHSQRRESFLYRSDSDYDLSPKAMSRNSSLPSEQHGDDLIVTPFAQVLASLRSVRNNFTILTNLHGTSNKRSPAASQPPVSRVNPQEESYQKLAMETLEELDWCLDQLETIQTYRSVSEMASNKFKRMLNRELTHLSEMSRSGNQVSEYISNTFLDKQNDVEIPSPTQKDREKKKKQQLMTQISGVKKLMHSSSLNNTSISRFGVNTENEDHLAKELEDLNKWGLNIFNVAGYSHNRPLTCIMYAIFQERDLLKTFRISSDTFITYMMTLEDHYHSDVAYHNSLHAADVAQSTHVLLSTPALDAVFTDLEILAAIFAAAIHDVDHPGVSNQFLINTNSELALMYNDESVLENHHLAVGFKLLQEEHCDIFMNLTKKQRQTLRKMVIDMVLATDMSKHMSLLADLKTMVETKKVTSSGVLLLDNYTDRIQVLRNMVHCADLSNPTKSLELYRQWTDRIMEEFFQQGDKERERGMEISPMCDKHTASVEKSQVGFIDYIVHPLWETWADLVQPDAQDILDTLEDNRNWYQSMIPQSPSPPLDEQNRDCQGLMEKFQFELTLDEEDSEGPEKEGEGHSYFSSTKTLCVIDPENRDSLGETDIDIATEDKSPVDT

SMILES	Potency [1]	Potency [2]	outcome [3]	Potency [4] [µM]	Potency [5]	Potency [6]	Potency [7]	outcome [8]	Potency [9]	Potency [10]	Potency [11]	activity change, negative = inhibition [12] [%]	activity change, negative = inhibition [13] [%]	Potency [14] [µM]	Potency [15]	Potency [16]	Potency [17]	Potency [18]	Potency [19]
N#Cc1cccc(-c2ccc3ncnc(NCc4cccs4)c3c2)c1	> 11.4 µM	0.1 µM (active)	inactive	> 46	inactive	inactive	3.16 µM (active)	inactive	10 µM (active)	8.91 µM (active)	22.4 µM (active)	–	–	–	–	–	–	–	–
COCCNc1ncnc2ccc(-c3ccccc3OC)cc12	> 11.4 µM	2 µM (active)	–	> 46	inactive	inactive	–	inactive	15.8 µM (active)	10 µM (active)	inactive	-6.49	2.23	> 46	5.01 µM (active)	–	–	–	–
CS(=O)(=O)Nc1cccc(-c2nc(Nc3ccncc3)c3ccccc3n2)c1	7.2 µM (active)	–	inactive	> 46	inactive	–	3.98 µM (active)	inactive	12.6 µM (active)	10 µM (active)	inactive	-17.9	–	> 46	5.01 µM (active)	–	–	–	–
COc1ccc2[nH]cc(CCNc3ncnc4ccc(-c5ccoc5)cc34)c2c1	> 11.4 µM	0.316 µM (active)	inactive	> 46	inactive	inactive	3.98 µM (active)	inactive	0.794 µM (active)	0.708 µM (active)	inactive	–	0.633	> 46	7.94 µM (active)	5.01 µM (active)	0.562 µM (active)	–	–
CN(C)C(=O)c1ccc(-c2nc(Nc3ccccc3)c3ccccc3n2)cc1	> 11.4 µM	0.398 µM (active)	inactive	> 46	inactive	–	–	inactive	15.8 µM (active)	28.2 µM (active)	inactive	-10.3	2.53	–	–	–	–	–	–
COc1ccc(-c2nc3cnc(N4CCN(C)CC4)nc3n(CCc3ccccc3)c2=O)cc1	> 11.4 µM	–	–	> 9.22	inactive	inactive	inactive	–	inactive	inactive	inactive	–	–	> 46	–	–	inactive	3.16 µM (active)	–
COCCn1c(=O)c(-c2ccc(F)cc2)nc2cnc(Oc3ccccc3)nc21	> 11.4 µM	0.794 µM (active)	inactive	> 9.22	inactive	inactive	–	inactive	inactive	inactive	inactive	–	9.44	> 46	–	–	inactive	–	–
COc1ccc2[nH]cc(CCNc3cc(-c4ccccc4OC)ncn3)c2c1	> 11.4 µM	1.58 µM (active)	inactive	> 46	inactive	inactive	6.31 µM (active)	inactive	12.6 µM (active)	25.1 µM (active)	inactive	–	-7.55	–	3.16 µM (active)	–	–	–	–
COCCn1c(=O)c(-c2ccc(F)cc2)nc2cnc(Nc3cccc(OC)c3)nc21	> 11.4 µM	3.16 µM (active)	inactive	> 9.22	inactive	inactive	–	–	inactive	–	inactive	-8.42	-5.01	> 46	–	–	inactive	–	–
COc1cccc(-c2nc(NCCN3CCOCC3)c3ccccc3n2)c1	> 11.4 µM	–	inactive	> 46	inactive	inactive	–	inactive	15.8 µM (active)	15.8 µM (active)	inactive	6.11	-2.08	–	–	–	–	–	–
CCNc1ncc2nc(CCc3ccccc3)c(=O)n(CCC#N)c2n1	–	–	inactive	> 9.22	inactive	–	–	inactive	inactive	inactive	inactive	-12.2	-10.7	> 46	–	0.158 µM (active)	inactive	–	6.31 µM (active)
c1cncc(CNc2nc(-c3cccnc3)nc3ccccc23)c1	> 11.4 µM	0.316 µM (active)	inactive	> 46	inactive	–	–	–	7.08 µM (active)	–	inactive	-12.9	-15.2	> 46	–	–	11.2 µM (active)	–	–
COc1cccc(-c2ccc3ncnc(NCc4ccc(OC)cc4OC)c3c2)c1	> 11.4 µM	2.51 µM (active)	inactive	> 46	inactive	–	2.51 µM (active)	inactive	35.5 µM (active)	3.16 µM (active)	inactive	–	-18.9	> 46	–	–	–	–	–
